Compounds without any hit were thinned out: in the full panel of roughly 83,000, 20% have a hit.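 Cells were grown in 96-well plates and exposed to the test compound at a single concentration for 48 hours; results are reported as percent growth, with values below 10 considered active.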 Unmarked numbers belong to inactive results. Activity calls are given as the source filed them.

Drawing on PubChem BioAssay (NCI), this text covers growth for 28 molecules.

Holding throughout (experiment): NCI-60 one-dose screen, 48 h (100 = growth as untreated, 0 = no growth, -100 = all killed)
What all share (conditions): 10 µM unless noted

In test [1] the test system is SR leukemia.
Test [2] concerns RPMI-8226 leukemia.
In test [3] the test system is OVCAR-8 ovarian.
For test [4], the system named is OVCAR-4 ovarian.
The subject of test [5] is SK-OV-3 ovarian.
The test system of test [6] is IGROV1 ovarian.
Test [7] has as its system OVCAR-3 ovarian.
For test [8], the system named is HS 578T breast.
Test [9] deals with NCI/ADR-RES ovarian.
In test [10] the test system is OVCAR-5 ovarian.

In the case of `C=C1C(=O)O[C@@H]2C3C(=C(C)CC[C@@H]12)CC1O[C@]13C` (stereo partly specified), the growth is 38.4% [6.75 µM] in test [1]; 43.8% [6.75 µM] in test [2]; 83.5% [6.75 µM] in test [3]; 93.4% [6.75 µM] in test [4]; 118% [6.75 µM] in test [5]; 99.4% [6.75 µM] in test [6]. For the same molecule, the growth in test [7] was 75.8% [6.75 µM]; in test [8], 90.4% [6.75 µM]; in test [9], 98.1% [6.75 µM].
As to `O=c1oc2c(cc1-c1ccccc1)c[n+]([O-])c1ccccc21`, the growth in test [1] is 103%; in test [2], 98.2%; in [3], 94.9%; in test [4], 98.6%; in test [5], 104%; in test [6], 102%. The growth in test [7] was 112%; in [8], 99.9%; in test [9] it was 109%.
Turning to `O=c1ccc2ccc(OCCN3CCCCC3)cc2o1`, the growth in [1] was -35.7% (active); in test [2], -23.8% (active); in test [3], 95.2%; in [4] it was 113%; in test [5], 82.7%; in test [6], 110%. Besides, the growth in [7] is 113%; in [8], 96.5%; in test [9] it was 99.9%.
Take `N#Cc1ccc(/C=C/c2cn(-c3ccccc3)nc2-c2cccc([N+](=O)[O-])c2)cc1`: the growth in test [1] was 66.5%; in test [2], 74.8%; in test [3], 44.1%; in test [4], 33.1%; in [5], 69.8%; in [6] it was 51.2%. Besides, the growth is 70% in [7], 76.2% in test [8] and 62.8% in test [9].
As to `COc1ccc2cc(-c3nc4ccc(C)cn4c3NCc3ccco3)c(=O)[nH]c2c1`, the growth in [1] was 31.5%; in test [2], 62.3%; in [3], 78.5%; in test [4], 69.3%; in test [5], 78.1%; in test [6] it was 63.4%. The growth in [7] was 89.4%; in [8] it was 65.3%; in test [9], 68.7%.
In the case of `CC1(C)CC[C@]2(CO)CC[C@]3(C)[C@](O)([C@H](O)C[C@@H]4[C@@]5(C)CCCNC(C)(C)[C@@H]5CC[C@]43C)[C@@H]2C1`, the growth is 3.98% (active) in [1]; 74.4% in test [2]; 101% in test [3]; 96.2% in test [4]; 98.2% in test [5]; 102% in [6]. Besides, the growth in test [7] was 101%; in test [8], 98.9%; in test [9] it was 100%.
In the case of `Cc1ccc(C(=O)c2ccc(CC(=O)N/N=C/c3cccc(O)c3O)n2C)cc1`, the growth was 8.86% (active) in test [1]; 35.1% in [2]; 38.6% in [3]; 72.6% in test [10]; 68% in test [5]; 51.2% in test [6]. Also, the growth in [7] was 23.5%; in [9] it was 19.2%.
With `Cc1cc(=O)oc2cc(Oc3nc(Br)cn4c(Br)cnc34)ccc12`, the growth in test [1] was 69.4%; in test [2] it was 95.5%; in test [3] it was 64.7%; in test [4], 45.5%; in test [5], 85.5%; in test [6] it was 77.4%. Further, the values for the growth in test [7], in [8] and in [9] were 56.7%, 69.9% and 57.5%, respectively.
As to `Nc1cc(Br)cc2c1[nH]c(=O)c1ccccc12`, the growth in test [1] was 90.7%; in [2], 96.1%; in test [3], 86.2%; in [4] it was 84.2%; in [5], 105%; in test [6], 114%. In addition, the growth is 94.4% in test [7], 91.6% in test [8] and 91.7% in test [9].
In the case of `Cc1ccc(O)c(NC(=O)c2cccc(Nc3ccnc(C(F)(F)F)c3)c2)c1`, the growth in test [1] is 39.8%; in test [2] it was -1.23% (active); in test [3], 73.2%; in [4] it was 45.3%; in test [5] it was 72.9%; in [6], 79.1%. Further, the growth in test [7] is 93.2%; in test [8], 93%; in test [9] it was 40.2%.
Turning to `O=C(NC1CCC(Br)CC1)C1CCCC(S(=O)(=O)NC2CCCCC2)C1` (stereo unspecified), the growth was 21.1% [25 µM] in [1]; 2.82% [25 µM] (active) in [2]; 7.56% [25 µM] (active) in test [3]; 4.59% [25 µM] (active) in [4]; 1.87% [25 µM] (active) in [5]; 27.4% [25 µM] in test [6]. Further, the values for the growth in test [7], in test [8] and in [9] were 14.3% [25 µM], 46.1% [25 µM] and 3.69% [25 µM] (active), respectively.
For the molecule `COc1ccc(CN2C(=O)OC(C)(COC(C)=O)C2=O)cc1` (stereo unspecified), the growth in test [1] is 94%; in test [2], 103%; in test [3], 104%; in test [4], 104%; in [5], 97.3%; in [6] it was 107%. Besides, the growth in test [7] was 112%; in [8], 108%; in test [9] it was 109%.
For the molecule `CN(C)c1ccc(/C=N\NC(=O)c2ccc3nc(-c4ccc(Cl)cc4)[nH]c3c2)cc1`, the growth in test [1] was 20.7%; in [2] it was 67.4%; in test [3] it was 51.3%; in test [4], 36.4%; in [5] it was 98.3%; in test [6] it was 40.2%. In addition, the growth in test [7] was 70.7%; in [8], 70%; in test [9] it was 77%.
Take `O=C(/C=C/c1ccccc1)c1ccc(-n2cc(CN3CCN(c4cc5c(cc4F)c(=O)c(C(=O)O)cn5C4CC4)CC3)nn2)cc1`: the growth in [1] is 24.1%; in [2], -0.509% (active); in [3] it was 62%; in test [4] it was 89.7%; in test [5], 80%; in [6], 84%. Also, the growth in [7] is 91.5%; in test [8] it was 67.4%; in [9], 87%.
`CS(=O)(=O)Nc1cc(-c2ccc3ncnc(Nc4ccc5c(cnn5Cc5ccccc5F)c4)c3c2)cnc1Cl`: the growth in [1] is 35.4%; in test [2], 5.17% (active); in [3] it was 69.7%; in test [4] it was 63.4%; in [5] it was 29.9%; in [6] it was -15.8% (active). For the same molecule, the growth in test [7] was 13.1%; in test [8], 7.95% (active); in test [9], 92.2%.
On to `C=C1CC[C@@H]2C(C)(C)[C@H](O)CC[C@@]2(C)[C@@H]1COc1ccc2ccc(=O)oc2c1`, for which the growth in test [1] was 85.5%; in test [2], 6.64% (active); in test [3] it was 17%; in test [5] it was 104%; in [6], 60.7%; in test [7], 46.8%. In addition, the growth in [8] is 69.8%; in test [9], 5.04% (active).
As to `Cc1cccc(-c2nc(C(C)C)sc2-c2ccnc(NCCCNS(=O)(=O)c3ccc(Cl)cc3)c2)c1`, the growth is 54.6% in test [1]; 69.2% in test [2]; 81.4% in test [3]; 82.8% in [4]; 72.9% in test [5]; 70.5% in test [6]. Moreover, the figures for the growth in [7], in test [8] and in test [9] were 76.8%, 82% and 58.9%, respectively.
As for `COc1ccc2[nH]cc(-c3nonc3-c3c[nH]c4ccc(Br)cc34)c2c1`, the growth is 35.4% in [1]; 52.7% in [2]; 48.7% in test [3]; 50.1% in [4]; 56.3% in test [5]; 65.3% in [6]. Moreover, the growth is 62.6% in [7] and 55.1% in test [8].
As for `COc1ccc(-c2cn(Cc3cc4ccccc4s3)nn2)cc1OCCN1CCCCC1`, the growth in [1] was 1.37% (active); in test [2] it was 28.5%; in test [3], 83.2%; in test [5], 93.1%; in test [6] it was 80.8%; in [7] it was 74.6%. For the same molecule, the values for the growth in [8] and in test [9] were 51.3% and 75.4%, respectively.
Take `FC(F)(F)c1[nH]ncc1-c1nc2ccc3[nH]ncc3c2c2c1CCCC2`: the growth in [1] was -16.6% (active); in [2] it was 12.3%; in test [3] it was 13.7%; in test [4], 45.8%; in [5], -3.29% (active); in test [6], -8.57% (active). Besides, the growth was 9.88% (active) in test [7], -3.07% (active) in test [8] and 53.7% in test [9].
`Cc1ccc(S(=O)(=O)N2CCCN(c3nc(-c4ccccc4)nc4nc(-c5ccccc5)oc34)CC2)cc1`: the growth in test [1] is 92.2%; in test [2], 89.6%; in test [3], 95.4%; in test [4], 103%; in test [5], 107%; in test [6] it was 90.2%. Moreover, the growth was 114% in [7], 103% in [8] and 102% in test [9].
With `O=C(CN1C(=O)S/C(=C\C(Cl)=C\c2ccccc2)C1=O)NC1CCS(=O)(=O)C1` (stereo unspecified), the growth was 14.2% in test [1]; 21.7% in test [2]; 47.1% in test [3]; 78.7% in test [4]; 106% in [5]; 41.3% in test [6]. Also, the growth in [7] was 19.4%; in [8] it was 87.4%; in [9], 84%.
For the molecule `Cn1cc(-c2nonc2-c2c[nH]c3ccccc23)c2cc(Br)ccc21`, the growth in test [1] was 15.3%; in [2], 40.6%; in test [3] it was 45%; in test [4], 49.6%; in [5], 49.8%; in [6] it was 43%. For the same molecule, the growth was 33.5% in [7], 59.1% in test [8] and 29.3% in [9].
Consider `CN(C)C1CN(C(=O)c2cc(-c3ccc4ncnc(N5CCc6cc(F)c(Cl)cc65)c4c3)cnc2N)C1`, for which the growth is 13.3% in test [1]; -10.8% (active) in [2]; 16% in [3]; 5.94% (active) in test [4]; 23.1% in [5]; -33.6% (active) in test [6]. Also, the growth is -16.5% (active) in test [7], -24.1% (active) in test [8] and 21.1% in test [9].
As to `CC(=O)c1c(Nc2cccc(F)c2)[nH]c2c(Cl)cc(Cl)c(Cl)c2c1=O`, the growth in test [1] is 14.8%; in test [2] it was -8.11% (active); in [3], 7.74% (active); in [4], 13.5%; in [5] it was 1.25% (active); in test [6] it was 17.9%. The growth was 14.8% in test [7], 4.68% (active) in test [8] and 3.89% (active) in test [9].
In the case of `COc1ccc(CNc2ccc3nc(NC(=O)CN4CCCCCC4)sc3c2)cc1`, the growth was 93.5% in test [1]; 55.6% in test [2]; 87.8% in test [3]; 62.3% in [4]; 103% in test [5]; 107% in [6]. Moreover, the growth in [7] is 101%; in [8], 115%; in [9] it was 82.9%.
As for `COC(=O)c1nc(-c2ccccc2)oc1S(=O)(=O)N1CCCC(C)C1` (stereo unspecified), the growth in test [1] is 0.921% (active); in test [2], 51%; in test [3], 81.9%; in [4] it was 83.2%; in [5], 110%; in [6] it was 64%. The growth is 48.9% in test [7] and 100% in [9].
Regarding `Cc1cccc(N2C(=O)/C(=C/C(Cl)=C/c3ccc([N+](=O)[O-])cc3)SC2=S)c1C`, the growth in test [1] is 2.55% (active); in test [2] it was -13.1% (active); in test [3] it was 9.93% (active); in test [5], 72.7%; in [6], -40.5% (active); in test [7] it was -21.4% (active). Also, the growth is 27.8% in test [8] and 7.84% (active) in [9].
